# Marburg entry inh – blocks Marburg virus binding to or entry into cells. 1.8% of 300,000 active. Marburg virus pseudotyped entry inhibition, cell reporter. Potency, µM (series often up to 37.8 µM), for the others: at the highest dose activity change, negative = inhibition, actives largely listed as inhibitors; calls by dose curve; tested in HEK293 cells; note: potency is the fitted concentration of half-maximal effect
# FMDV inh – antivirals against foot and mouth disease virus; FMDV antiviral cell-based qHTS; Potency, µM (top dose mostly 57.9 µM), without a hit: at the highest dose activity change, negative = inhibition, usual class: inhibitors; 1.2% of 410,000 active; AID 1159524; calls by dose curve; tested in HEK293T cells; note: read-out not given here; potency is the fitted concentration of half-maximal effect; nearly all actives have a fitted effect of over 45% in size
# HCV inhibitor – inhibitors of hepatitis C virus infection | 3.4% of 340,000 active | Huh7.5.1 HCVcc-Cre infection, luciferase reporter, 44 h | Potency, µM (top dose mostly 41.8 µM), for inactives: at the highest dose activity change, negative = inhibition, most hits filed as inhibitors; active = well fitted inhibition curve with a large enough effect; inconclusive = small, poorly fitted or top-dose-only effect, or another doubt; inactive = no such curve, though single readings can be large or run the other way; note: potency is the fitted concentration of half-maximal effect
#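 1,000 cells/well; 4 h culture; + compound; + HCVcc-Cre (~0.5 moi); 44 h; luciferase substrate, RT 15 min; read 15 sec.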
# Lassa entry inh – inhibitors of Lassa virus binding or cell entry; Potency, µM (titrated, usually from 37.9 µM), inactives show at the highest dose activity change, negative = inhibition, hits mostly inhibitors; AID 540256; Lassa virus pseudotype entry inhibition, cell reporter; 1.2% of 300,000 active; calls by dose curve; tested in HEK293 cells; note: potency is the fitted concentration of half-maximal effect; nearly all actives have a fitted effect of over 50% in size
# HCMV antiviral – human cytomegalovirus inhibition; HFF cells, HCMV-luciferase reporter, 72 h; active compounds read low; activity change, negative = inhibition, % at 57.5 µM; 4.5% of 410,000 active; AID 1259415; in the data active = activity change below about -60%; inconclusive = no clear call, values can overlap the other calls; inactive = above about -39%
#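 Human foreskin fibroblasts infected with luciferase-reporter HCMV at MOI 1 PFU/cell, compounds at two doses. Luciferase measured 72 h post infection; normalized to buffer-only basal and Salinomycin (10uM) controls.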
# * marks the source's active call; other numbers are inactive results; u = inconclusive; x = not tested or not shown; ! = repeats disagree; [ ] = dose if it differs, or a comment. In the library only some 7.9% were active in any assay of this set; here they are far more common. % is set by controls: 0 for no effect and ±100 for the full control effect.
SMILES,Marburg entry inh,FMDV inh,HCV inhibitor,Lassa entry inh,HCMV antiviral
COc1cc(Cl)c(C)cc1Nc1c2c(nc3ccccc13)CCC2,u,u,x,u,-101*
O=C(Nc1ccc(S(=O)(=O)N2CCOCC2)cc1)c1cc(-c2cc(Cl)ccc2O)n[nH]1,x,u,10µM*,x,-65*
CC(=O)Nc1ccc2c(c1)Cc1c-2cc(Br)c(N)c1Br,u,30%,11µM*,20%,-22
COC(=O)c1cc(NC(=O)CC2SC(=Nc3ccccc3)N(CCc3c[nH]c4ccccc34)C2=O)cc(C(=O)OC)c1 (stereo not drawn),u,-16%,4.5µM*,u,26
CCN(CC)C(=O)Oc1ccc(Cl)c2cccnc12,5%[46.1 µM],u,-9%,1%,-31
COc1cc([N+](=O)[O-])c(OC)cc1Nc1ccccc1C(=O)O,x,x,x,x,-4
CCc1ccc(S(=O)(=O)/N=C2\C=C(Nc3cccc(C(=O)O)c3)C(=O)c3ccccc32)cc1,3%[46.1 µM],u,u,u,12
CC(C)C(=O)N1CCN(c2ccc(NC(=O)COc3ccccc3[N+](=O)[O-])cc2)CC1,u,16µM*,u,u,u
CC(=O)N1CCN(c2ccc(NC(=O)c3ccc(Br)o3)cc2Cl)CC1,x,18%,-19%,x,-31
CCNc1nc2c(c(=O)n(C)c(=O)n2C)n1Cc1ccc(Cl)cc1,x,0%,3.5µM*,x,-66*
CCOC(=O)N1CCN(C(=O)c2ccc3c(=O)n(-c4ccccc4F)c(=S)[nH]c3c2)CC1,13%[46.1 µM],-3%,4%,2%[46.1 µM],-39
COc1ccc(NC(=O)C2(c3ccc(NC(=O)c4ccc(C)cc4)cc3)CCCC2)cc1,-1%,13%,0%,-5%,25
CCCCC(=O)Nc1ccccc1C(=O)OCc1cc(=O)n2nc(C3CCCCC3)sc2n1,x,1%,x,15%[46.1 µM],u
COc1ccccc1NC(=O)C1CCCN(S(=O)(=O)c2cnc[nH]2)C1 (stereo not drawn),x,-20%,-18%,x,80
c1ccc(CCc2ccccc2-c2nc(-c3cccnc3)no2)cc1,u,u,7.1µM*,-14%,-22
O=C(O)c1cccnc1Nc1ccc(Cl)cc1,u,18%,5%,u,-72*
CCOC(=O)c1sc2nc(C)nc(SCC(=O)N(CC)C3CCS(=O)(=O)C3)c2c1C (stereo not drawn),x,u,-9%,x,-73*
CCOc1ccccc1C1Nc2ccccc2-c2nnc(SCc3ccccc3)nc2O1 (stereo not drawn),10%[46.1 µM],1%,x,1%[46.1 µM],15
Cc1ccc(Cn2c(=O)n(CCc3ccccc3)c(=O)c3c(C)c(C)sc32)cc1,1%[46.1 µM],-6%,x,12%[46.1 µM],-15
CN(C)N=Nc1nc2c(c(=O)n(C)c(=O)n2C)n1CC1CO1 (stereo not drawn),u,-23%,4µM*,u,-77*
c1ccc(C[C@H]2CN=C(Nc3ccccc3)N2CC2CCC2)cc1,x,-21%,-19%,x,-26
COc1ccc(OCC(=O)Nc2cc(-c3nn(C)c(=O)c4ccccc34)ccc2OC)cc1,4.1µM*,u,8.9µM*,u,16
C[C@H](NC(=O)c1ccccn1)C(O)c1nc2ccccc2[nH]1 (stereo partly drawn),x,x,x,x,-2
COC(=O)c1c(OCc2ccccn2)cc(=O)n2c1CCN(Cc1ccc3nsnc3c1)CC2,x,-5%,x,x,x
CCc1cc2c(N3CCN(c4ccccc4)CC3)ncnc2s1,u,25µM*,8.9µM*,u,-70*
SMILES,Marburg entry inh,FMDV inh,HCV inhibitor,Lassa entry inh,HCMV antiviral
CC1C/C(=N/N2C(=O)CSC2=S)CC(C)(C)C1 (stereo not drawn),-4%[46.1 µM],-18%,2%,-25%,-70*
CCN(CC)c1ccc(/C=N/NC(=O)c2ccco2)c(O)c1,x,62%,u,x,-103*
CC(C)C(=O)N1CCN(c2ccc(NC(=O)c3ccc([N+](=O)[O-])o3)cc2Cl)CC1,u,25µM*,10µM*,u,-100*
Cc1ccc(NC2=C(Cl)C(=O)c3ccccc3C2=O)cc1,u,-37%,7.1µM*,13µM*,39
COc1cccc(NS(=O)(=O)c2ccc3c(c2)n(C)c(=O)n3C)c1,u,0%,x,-18%[46.1 µM],-26
NC(=O)c1c(NC(=O)Cc2cccs2)sc2c1CCC2,3%,1%,u,-13%,-17
COc1ccc(CCNc2ncnc3sc(C)cc23)cc1OC,u,32µM*,2.2µM*,u,-70*
COC(=O)N/N=C/c1ccc(OS(=O)(=O)c2ccc(C)cc2)c(OC)c1,6%[46.1 µM],-4%,0%,7.9µM*,-35
COc1cc(/C=C2\SC(=S)N(CC(=O)Nc3ccc(O)cc3)C2=O)cc(OC)c1OC,x,-6%,-2%,x,-75*
O=C(O)CCc1ccc(S(=O)(=O)Nc2ccc(OCc3ccccc3)cc2)cc1,u,7%,u,-2%[46.1 µM],10
CCOC(=O)c1ccc(NC(=O)CN2C(=O)c3cccnc3Oc3ccc(Cl)cc32)cc1,x,5%,x,-20%[46.1 µM],0
O=C(c1ccco1)N1CCN(c2ncnc3sc4c(c23)CCC4)CC1,-5%,u,u,-8%,-67*
NC(=S)Nc1ccccc1Br,4%,0%,9%,18%,-10
COC(=O)C1CCN(C(=O)COc2ccc(N(C)S(=O)(=O)c3ccc(C)cc3)cc2)CC1,29%,-7%,9%,6%,6
CCOC(=O)C1CCCN(C(=O)c2ccc3c(c2)N(Cc2ccccc2)C(=O)c2ccccc2S3(=O)=O)C1 (stereo not drawn),1%[46.1 µM],26%,x,-27%[46.1 µM],-18
Cc1cc(C(=O)CSCCCn2c(=O)[nH]c3ccccc32)c(C)n1C,u,3%,u,2%,-14
S=c1sc2c(Cl)ncnc2n1-c1ccccc1,23µM*,u,4µM*,23µM*,24
CCOC(=O)c1ccc(NC(=O)CCc2c(C)n(CC)c3cc(-c4ccccc4OC)nn3c2=O)cc1,5%[46.1 µM],-1%,x,11%[46.1 µM],14
CCNC(=O)CSc1nc2cc(S(=O)(=O)Nc3ccc(OC)cc3)ccc2o1,u,-3%,-20%,-26%[46.1 µM],u
Cc1ccc2nc(CN3CCN(C(=O)Nc4ccc(F)cc4)CC3)oc2c1,x,-22%,x,-2%[46.1 µM],-16
COc1ccccc1-c1nc(C#N)c(N2CCC(Cc3ccccc3)CC2)o1,-5%,u,u,u,-3
CSc1nc2ccc3nc(NC(=O)C4COc5ccccc5O4)sc3c2s1 (stereo not drawn),x,-16%,-26%,x,-78*
CCOC(=O)c1[nH]c2c(c1C)C(=O)CC(c1ccco1)C2 (stereo not drawn),x,0%,u,x,-81*
COc1ccc(C(C(=O)NC2CCCCC2)N(CC2CCCO2)C(=O)CCCC(=O)Nc2ccccn2)cc1 (stereo not drawn),-23%[46.1 µM],3%,8%,-23%[46.1 µM],0
O=C(CSc1nnc(CNC(=O)c2c(F)cccc2Cl)o1)Nc1ccccc1F,14%[46.1 µM],-20%,x,9%[46.1 µM],-1
O=C(OCc1nnc(-c2ccccc2)o1)c1cn(-c2ccccc2)nc1-c1ccccc1,u,-19%,11µM*,13%,-1
Cc1ccc(CSc2nc3ccccc3cc2C=O)cc1,u,u,u,u,-97*
Brc1ccc(CSc2nnc(-c3cccnc3)o2)cc1,8%[46.1 µM],-12%,0%,11%[46.1 µM],-68*
Cc1cnc(SCC2CCCO2)nc1C1CCCN(Cc2cc3c(cc2Cl)OCO3)C1 (stereo not drawn),x,-14%,x,x,x
